Laboratory results taken from PubChem BioAssay (NCATS).
Results filed as inconclusive are left out. Calls of active or inactive are those of the source. The call rests on the fitted dose curve; in most records, active means well fitted curve in either direction with a large enough effect (not every such curve was filed as active); inconclusive means small, poorly fitted or top-dose-only effect, or another doubt; inactive means flat fitted curve, though single readings scatter.

Assay: AP1 Signaling Pathway (AID 357);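 further: ME-180 reporter cells stimulated with EGF at its EC50 level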
Conditions: ME-180 (cervical carcinoma) AP-1-bla reporter, EGF-induced, beta-lactamase ratio, 5 h; at 17.2 µM (top of the series) unless noted
Procedure, shortened: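 Modulation of EGF-driven AP-1 transcription was assessed with a beta-lactamase reporter in ME-180 cells. Compound and EC50 EGF were co-incubated 5 hours at 37 °C before 2.5-hour CCF4 loading at room temperature and dual-emission reading.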
On the % scale 0 is the no-effect control and ±100 the full control effect.

| SMILES | activity change, negative = inhibition |
| --- | --- |
| COC(=O)[C@@H](N)Cc1ccc(O)cc1 | -11% (inactive) |
| CCN(CC)CCN1C(=O)C(=O)/C(=C(/O)c2ccc(F)cc2)C1c1cccnc1 (stereo not drawn) | 12.6% (inactive) |
| N/C(=N\c1nc2ccccc2o1)NC(=O)c1ccccc1NC(=O)c1ccccc1 | 14.1% (inactive) |
| COC(=O)c1c(-n2cnnn2)sc(C)c1C | -20.5% (inactive) |
| CC1(C)Cc2c(C#N)c(NCCN3CCOCC3)nc(-c3ccco3)c2CO1 | -12.2% (inactive) |
| CN(C)c1ccc(O)c2c1CC1CC3[C@@H](N(C)C)C(=O)C(C(N)=O)=C(O)[C@]3(O)C(=O)C1=C2O (stereo partly drawn) | 6.78% (inactive) |
| O=c1c(C=NCCCn2ccnc2)c(-c2ccccc2)[nH]n1-c1nc2ccccc2s1 | -0.182% (inactive) |
| CN1C(=O)NC(c2ccccc2)C2=C1CN(Cc1ccccc1)C2=O (stereo not drawn) | -1.08% (inactive) |
| CCN(CC)C(=O)CN(C#N)c1nc(NC(C)C)nc(NC(C)C)n1 | 4.86% (inactive) |
| CCCCC(=O)NC(Nc1ccc(C)cn1)(C(=O)OCC)C(F)(F)F (stereo not drawn) | 6.8% (inactive) |
| CSc1nc2sc3c(c2c2nncn12)CCC3 | -7.57% (inactive) |
| CN(C)c1ccc(C2C3C(=O)N(c4ccc(C(=O)O)cc4)C(=O)C3ON2c2ccccc2)cc1 (stereo not drawn) | -1.48% (inactive) |
| C/C(=N\O)C(=O)NCCCn1ccnc1 | 16.3% (inactive) |
| CC(C)c1[nH]c(=O)c(C#N)c2c1CSC(C)(C)C2 | -3.98% (inactive) |
| Cn1c(=O)c2c(nc(Oc3ccc4c(c3)OCO4)n2Cc2ccc(F)cc2)n(C)c1=O | 28.8% (inactive) |
| Cn1c2c(c(=O)n(C)c1=O)C(NC(=O)c1cccs1)(C(F)(F)F)C(=O)N2 (stereo not drawn) | -2.19% (inactive) |
| Cc1cc(OCC(=O)Nc2ccc3oc(-c4ccncc4)nc3c2)ccc1Cl | -4.67% (inactive) |
| Cc1ccc(C)c(OCc2nnc(NC(=O)c3ccco3)s2)c1 | -0.273% (inactive) |
| CN1C(=O)NC(NC(=O)c2ccco2)(C(F)(F)F)C1=O (stereo not drawn) | 3.54% (inactive) |
| Cc1c(-c2cccs2)[n+](=O)c2c(n1[O-])CCCC2 | 14.7% (inactive) |

| SMILES | activity change, negative = inhibition |
| --- | --- |
| CCOc1nc(SCCOc2ccccc2)nc(N(C)C)n1 | -22.1% (inactive) |
| CC(=O)Nc1ccc(OC(=O)CC2SC(=O)NC2=O)cc1 (stereo not drawn) | 6.63% (inactive) |
| O=C(OCCCN1CCCC1)C1(c2ccccc2)CCCC1 | 14.4% (inactive) |
| CCc1nc2n[nH]c(N)c2c2c1CSC(C)(C)C2 | 1.67% (inactive) |
| CCN(CC)c1nc(C)c2c(c1C#N)CC(C)(C)OC2 | -7.83% (inactive) |
| Cc1cc2ccccc2cc(C)c1=O | 9.45% (inactive) |
| CCO/C(C)=N/n1c2nc3ccccc3nc2c2c(=O)n(CC(C)C)c(C)nc21 | -19.8% (inactive) |
| Cc1cccc(-c2nc(C#N)c(NC3CCCCC3)o2)c1 | -27.9% (inactive) |
| COc1cccc(OC)c1-c1nn2c(-c3ccco3)nnc2s1 | -10.9% (inactive) |
| Cn1c(OCc2cccnc2)nc2c1c(=O)n(Cc1ccc(Cl)cc1)c(=O)n2C | -16.3% (inactive) |
| Cc1nnc2n(Cc3ccccc3)c(=O)c3c4c(sc3n12)CN(Cc1ccccc1)CC4 | 3.27% (inactive) |
| CN=C1c2cc3c(Br)c(OC)ccc3n2CCN1C | 4.49% (inactive) |
| Cc1cc(C)nc(NC(=O)c2ccc(OC(C)C)cc2)n1 | -5.46% (inactive) |
| COc1cccc(C2C(C(=O)c3cc4ccccc4o3)=C(O)C(=O)N2CCN(C)C)c1OC (stereo not drawn) | 8.36% (inactive) |
| COc1ccc2c(c1OC)C(=O)N1c3ccccc3SC21 (stereo not drawn) | 2.44% (inactive) |
| CCNc1nc(Oc2ccccc2)nc(OC(C)C(=O)OCC)n1 (stereo not drawn) | -1.07% (inactive) |
| O=C1CC(NCc2ccc3c(c2)OCO3)C(=O)N1Cc1ccc2c(c1)OCO2 (stereo not drawn) | -14.2% (inactive) |
| CCCCC1CC1C(=O)Nc1ccc(OC)c(OC)c1 (stereo not drawn) | -2.76% (inactive) |
| O=C(O)c1cc2n(n1)C(C(F)(F)F)CC(c1ccccc1)N2 (stereo not drawn) | 3.84% (inactive) |

Assay: NFAT Signaling Pathway (AID 444);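 further: carbachol stimulus at about its EC50 of 1 µM final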
Conditions: Jurkat NFAT-bla M1, carbachol, beta-lactamase ratio, 5 h; at 17.2 µM (top of the series) unless noted
Procedure, shortened: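 Jurkat cells carrying an NFAT-driven β-lactamase reporter and co-transfected muscarinic M1 receptor were treated with compound plus carbachol (1 uM final, an EC50 level) for 5 h at 37 °C. CCF4 loading followed for 1 h at RT; 460/530 nm ratio gave %activity.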

| SMILES | activity change, negative = inhibition |
| --- | --- |
| COC(=O)[C@@H](N)Cc1ccc(O)cc1 | -26% (inactive) |
| CCN(CC)CCN1C(=O)C(=O)/C(=C(/O)c2ccc(F)cc2)C1c1cccnc1 (stereo not drawn) | 3.02% (inactive) |
| N/C(=N\c1nc2ccccc2o1)NC(=O)c1ccccc1NC(=O)c1ccccc1 | -14.2% (inactive) |
| COC(=O)c1c(-n2cnnn2)sc(C)c1C | 2.79% (inactive) |
| CC1(C)Cc2c(C#N)c(NCCN3CCOCC3)nc(-c3ccco3)c2CO1 | 5.08% (inactive) |
| CN(C)c1ccc(O)c2c1CC1CC3[C@@H](N(C)C)C(=O)C(C(N)=O)=C(O)[C@]3(O)C(=O)C1=C2O (stereo partly drawn) | 8.29% (inactive) |
| O=c1c(C=NCCCn2ccnc2)c(-c2ccccc2)[nH]n1-c1nc2ccccc2s1 | -18.1% (inactive) |
| CN1C(=O)NC(c2ccccc2)C2=C1CN(Cc1ccccc1)C2=O (stereo not drawn) | 1.92% (inactive) |
| CCN(CC)C(=O)CN(C#N)c1nc(NC(C)C)nc(NC(C)C)n1 | -0.753% (inactive) |
| CCCCC(=O)NC(Nc1ccc(C)cn1)(C(=O)OCC)C(F)(F)F (stereo not drawn) | -3.17% (inactive) |
| CSc1nc2sc3c(c2c2nncn12)CCC3 | -18% (inactive) |
| CN(C)c1ccc(C2C3C(=O)N(c4ccc(C(=O)O)cc4)C(=O)C3ON2c2ccccc2)cc1 (stereo not drawn) | 17.3% (inactive) |
| C/C(=N\O)C(=O)NCCCn1ccnc1 | 1.22% (inactive) |
| CC(C)c1[nH]c(=O)c(C#N)c2c1CSC(C)(C)C2 | -5.85% (inactive) |
| Cn1c(=O)c2c(nc(Oc3ccc4c(c3)OCO4)n2Cc2ccc(F)cc2)n(C)c1=O | 2.74% (inactive) |
| Cn1c2c(c(=O)n(C)c1=O)C(NC(=O)c1cccs1)(C(F)(F)F)C(=O)N2 (stereo not drawn) | 12.3% (inactive) |
| Cc1cc(OCC(=O)Nc2ccc3oc(-c4ccncc4)nc3c2)ccc1Cl | 16.6% (inactive) |
| Cc1ccc(C)c(OCc2nnc(NC(=O)c3ccco3)s2)c1 | 9.32% (inactive) |
| CN1C(=O)NC(NC(=O)c2ccco2)(C(F)(F)F)C1=O (stereo not drawn) | 4.93% (inactive) |
| Cc1c(-c2cccs2)[n+](=O)c2c(n1[O-])CCCC2 | -0.25% (inactive) |

| SMILES | activity change, negative = inhibition |
| --- | --- |
| CCOc1nc(SCCOc2ccccc2)nc(N(C)C)n1 | 28% (inactive) |
| CC(=O)Nc1ccc(OC(=O)CC2SC(=O)NC2=O)cc1 (stereo not drawn) | 11.3% (inactive) |
| O=C(OCCCN1CCCC1)C1(c2ccccc2)CCCC1 | -82.8% (active) |
| CCc1nc2n[nH]c(N)c2c2c1CSC(C)(C)C2 | 14.6% (inactive) |
| CCN(CC)c1nc(C)c2c(c1C#N)CC(C)(C)OC2 | -24.4% (inactive) |
| Cc1cc2ccccc2cc(C)c1=O | -28.3% (inactive) |
| CCO/C(C)=N/n1c2nc3ccccc3nc2c2c(=O)n(CC(C)C)c(C)nc21 | 12.6% (inactive) |
| Cc1cccc(-c2nc(C#N)c(NC3CCCCC3)o2)c1 | -26.6% (inactive) |
| COc1cccc(OC)c1-c1nn2c(-c3ccco3)nnc2s1 | -8.25% (inactive) |
| Cn1c(OCc2cccnc2)nc2c1c(=O)n(Cc1ccc(Cl)cc1)c(=O)n2C | 22% (inactive) |
| Cc1nnc2n(Cc3ccccc3)c(=O)c3c4c(sc3n12)CN(Cc1ccccc1)CC4 | -8.71% (inactive) |
| CN=C1c2cc3c(Br)c(OC)ccc3n2CCN1C | -7.64% (inactive) |
| Cc1cc(C)nc(NC(=O)c2ccc(OC(C)C)cc2)n1 | -4.53% (inactive) |
| COc1cccc(C2C(C(=O)c3cc4ccccc4o3)=C(O)C(=O)N2CCN(C)C)c1OC (stereo not drawn) | 1.15% (inactive) |
| COc1ccc2c(c1OC)C(=O)N1c3ccccc3SC21 (stereo not drawn) | 6% (inactive) |
| CCNc1nc(Oc2ccccc2)nc(OC(C)C(=O)OCC)n1 (stereo not drawn) | 6.54% (inactive) |
| O=C1CC(NCc2ccc3c(c2)OCO3)C(=O)N1Cc1ccc2c(c1)OCO2 (stereo not drawn) | 15.6% (inactive) |
| CCCCC1CC1C(=O)Nc1ccc(OC)c(OC)c1 (stereo not drawn) | 3.38% (inactive) |
| O=C(O)c1cc2n(n1)C(C(F)(F)F)CC(c1ccccc1)N2 (stereo not drawn) | -0.387% (inactive) |
